Experimental findings from PubChem BioAssay (NCI) are described below.

Holding throughout (test): NCI-60 one-dose screen, 48 h (100 = growth as untreated, 0 = no growth, -100 = all killed)
Holding throughout (conditions): 10 µM unless noted

The test system of experiment [1] is HCT-15 colon.
Experiment [2] deals with HT29 colon.
For experiment [3], the system named is SNB-75 CNS.
Experiment [4] concerns SNB-19 CNS.
The subject of experiment [5] is U251 CNS.
The subject of experiment [6] is PC-3 prostate.
In experiment [7] the test system is SK-MEL-5 melanoma.
Experiment [8] concerns UACC-62 melanoma.
For experiment [9], the system named is LOX IMVI melanoma.
In experiment [10] the test system is SK-MEL-28 melanoma.
The test system of experiment [11] is SK-MEL-2 melanoma.
In experiment [12] the test system is EKVX NSCLC.
Experiment [13] deals with SN12C renal.
The test system of experiment [14] is UO-31 renal.
For experiment [15], the system named is TK-10 renal.
For experiment [16], the system named is ACHN renal.
The test system of experiment [17] is CAKI-1 renal.
The test system of experiment [18] is A498 renal.
For experiment [19], the system named is CCRF-CEM leukemia.
The test system of experiment [20] is MOLT-4 leukemia.

The panel holds about 83,000 compounds, 20% with a hit somewhere; the sample as a whole holds those more often.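 Interpretation: 100, growth as untreated; towards 0, rising growth inhibition; 0, no net growth; 0 to -100, cell death. Compounds scoring below 10 were considered active.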 Values without a mark were called inactive. The source made the active and inactive calls.

With `COc1ccc(OC)c(CCn2cncc2-c2c[nH]c3ccccc23)c1`, the growth in experiment [1] was 71.4%; in experiment [2], 86.6%; in [3], 3.33% (active); in experiment [4] it was 85.1%; in experiment [5], 87.8%; in experiment [6], 71.4%. Besides, the growth in [7] is 49.7%; in [8], 59.2%; in experiment [9] it was 79.6%; in experiment [10], 90.3%; in experiment [11], 73.5%; in experiment [12], 64.8%. Moreover, the growth is 72% in experiment [13]; 46.6% in experiment [14]; 149% in experiment [15]; 76.7% in experiment [16]; 66.7% in experiment [17]; 61.8% in experiment [18]. The growth was 68.1% in experiment [19] and 75.3% in [20].
On to `O=C(/C(=C\c1ccc([N+](=O)[O-])cc1)S(=O)Cc1ccc(Cl)cc1)c1ccc(Cl)cc1` (stereo not given), for which the growth was 34.8% in [1]; 16.5% in experiment [2]; 93% in [3]; 71.6% in experiment [4]; 53.6% in experiment [5]; 66.9% in [6]. The growth in [7] was 90.7%; in experiment [8], 69.2%; in experiment [9], 40.5%; in [10], 86.8%; in experiment [11], 94.6%; in experiment [12], 98.5%. For the same molecule, the growth in experiment [13] is 49.6%; in experiment [14], 70.4%; in experiment [15], 91.9%; in experiment [16], 64.6%; in experiment [17], 83.8%; in [18], 77.4%. For the same molecule, the growth was 22% in [19] and 25.1% in [20].
Consider `O=C1Nc2ccccc2/C1=C\c1c(-c2ccccc2)nc2ccccn12`, for which the growth is 29.3% in experiment [1]; 21.8% in experiment [2]; 38.5% in experiment [3]; 55.8% in experiment [4]; 62.9% in experiment [5]; 49.9% in [6]. For the same molecule, the growth was 17.3% in experiment [7]; 33.4% in [8]; 37.1% in experiment [9]; 58.6% in [10]; 52.5% in experiment [11]; 53.1% in [12]. Moreover, the growth was 46.1% in [13]; 48.2% in experiment [14]; 84.4% in experiment [15]; 40.9% in experiment [16]; 39.2% in [17]; 28.6% in [18]. Further, the growth was 37.9% in experiment [19] and 9.8% (active) in experiment [20].
As to `OCc1cnc2ccccc2c1NC1CCCCCC1`, the growth in [1] was 98.4%; in experiment [2], 92.1%; in [3] it was 91.4%; in experiment [4] it was 94.4%; in experiment [5], 92.6%; in experiment [6], 82.2%. Besides, the growth in experiment [7] was 59.7%; in [8], 81.7%; in experiment [9], 89.2%; in experiment [10], 102%; in experiment [11], 100%; in experiment [12], 78.7%. The growth in experiment [13] is 93.8%; in experiment [14], 67.1%; in experiment [15], 96.2%; in experiment [16], 92.3%; in [17], 73.1%; in experiment [18], 79.4%. The growth is 85.1% in experiment [19] and 91.5% in experiment [20].
On to `OCc1cnccc1NCCCOc1ccccc1`, for which the growth in experiment [1] was 105%; in [2], 102%; in [3], 99.6%; in experiment [4], 94.9%; in experiment [5], 98.2%; in experiment [6] it was 96%. Also, the growth in experiment [7] is 97.1%; in experiment [8], 90.5%; in experiment [9] it was 99.4%; in experiment [10], 109%; in [11], 107%; in [12], 105%. For the same molecule, the growth is 94.3% in experiment [13]; 87.9% in experiment [14]; 92.5% in experiment [15]; 108% in experiment [16]; 95.7% in experiment [17]; 91.9% in experiment [18]. For the same molecule, the figures for the growth in [19] and in experiment [20] were 88.8% and 96.6%, respectively.
With `c1ccc(Cn2cnc3ccc(-c4nc(-c5ccc6c(c5)ncn6C5CCCCC5)cn5ccnc45)cc32)cc1`, the growth in experiment [1] is -9.03% (active); in [2], -48.7% (active); in experiment [3], -67.4% (active); in experiment [4], 19.6%; in [5], -22.8% (active); in experiment [6], -39.5% (active). In addition, the growth in experiment [7] is -84% (active); in experiment [8], -31.2% (active); in experiment [9], -87% (active); in experiment [10], 0.441% (active); in [11], -36.7% (active); in experiment [12], -12.3% (active). Besides, the growth in [13] was -35.4% (active); in [14] it was -51.4% (active); in [15], 5.2% (active); in [16] it was 19.9%; in experiment [17], 43.3%; in [18], -71.8% (active). Further, the results for the growth in [19] and in experiment [20] were 5.6% (active) and 4.39% (active), respectively.
Consider `CCOC(=O)c1nc2c3ccccc3ccn2c1C(=O)OCC`, for which the growth is 99.7% in experiment [1]; 105% in [2]; 36.8% in [3]; 89.2% in [4]; 105% in experiment [5]; 110% in experiment [6]. The growth is 98.2% in [7]; 87.5% in [8]; 98.6% in experiment [9]; 113% in experiment [10]; 112% in experiment [11]; 76.9% in experiment [12]. Also, the growth in [13] was 95.4%; in [14] it was 96.4%; in experiment [15] it was 102%; in experiment [16], 99.5%; in experiment [17], 94.8%; in experiment [18], 109%. The growth in experiment [19] is 96.1%; in experiment [20] it was 95.4%.
